“And” between values parts separate entries of the source, which are not always exact repeats. Equal entries are not always repeated. The whole screen tested about 5,500 compounds, of which about 2,000 (36%) were called active. About 18% were inconclusive and are not listed. No stated cut-off is given here; in the data, active means normalized growth mostly below about 0.91 (no sharp cut-off); inconclusive means no clear call, values can overlap the other calls; inactive means mostly above about 0.92. The list shows a part of the results. More than one record can exist for a structure, and the calls need not agree.
Assay: chemical genetic growth profiling, strain panel (AID 1159580);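 further: tested at 20 µM; growth read once vehicle control cultures reached saturation at 30 °C; 1 = growth at the plate median or of vehicle wells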
Conditions: growth OD

Measured: normalized growth

O=C1CCc2cc(OCCCCc3nnnn3C3CCCCC3)ccc2N1
1.01 (inactive) and 0.0868 (active): S. cerevisiae deletion strains, locus YMR263W, strain SAP30, stronger effect = lower value
inactive: S. cerevisiae deletion strains, locus YKL009W, strain mrt4, stronger effect = lower value 1 | S. cerevisiae deletion strains, locus YKL068W, stronger effect = lower value 1 | S. cerevisiae deletion strains, locus YKL085W, strain MDH1 (second series), stronger effect = lower value 1.01 | S. cerevisiae deletion strains, locus YKL085W, strain MDH1, stronger effect = lower value 1.01 | S. cerevisiae deletion strains, locus YKL160W, strain elf1, stronger effect = lower value 0.987 | S. cerevisiae deletion strains, locus YKL190W, strain CNB1, stronger effect = lower value 1.01 | S. cerevisiae deletion strains, locus YKR001C, strain vps1, stronger effect = lower value 0.993 | S. cerevisiae deletion strains, locus YKR026C, strain gcn3, stronger effect = lower value 0.979 | S. cerevisiae deletion strains, locus YKR091W, strain srl3, stronger effect = lower value 0.99 | S. cerevisiae deletion strains, locus YLL001W, strain dnm1, stronger effect = lower value 0.984 | S. cerevisiae deletion strains, locus YLL026W, stronger effect = lower value 0.993 | S. cerevisiae deletion strains, locus YLL041C, strain sdh2, stronger effect = lower value 0.991 | S. cerevisiae deletion strains, locus YLR027C, strain aat2, stronger effect = lower value 0.978 | S. cerevisiae deletion strains, locus YLR039C, strain RIC1, stronger effect = lower value 0.972 | S. cerevisiae deletion strains, locus YLR058C, strain SHM2, stronger effect = lower value 1.01 | S. cerevisiae deletion strains, locus YLR102C, strain apc9, stronger effect = lower value 0.999 | S. cerevisiae deletion strains, locus YLR113W, strain HOG1, stronger effect = lower value 0.983 | S. cerevisiae deletion strains, locus YLR221C, strain rsa3, stronger effect = lower value 0.984 | S. cerevisiae deletion strains, locus YLR258W, strain gsy2, stronger effect = lower value 0.986 | S. cerevisiae deletion strains, locus YLR262C, strain YPT6 (second series), stronger effect = lower value 0.876 | S. cerevisiae deletion strains, locus YLR262C, strain YPT6, stronger effect = lower value 0.998 | S. cerevisiae deletion strains, locus YLR268W, strain sec22, stronger effect = lower value 0.999 | S. cerevisiae deletion strains, locus YLR320W, strain mms22, stronger effect = lower value 0.976 | S. cerevisiae deletion strains, locus YLR330W, strain CHS5, stronger effect = lower value 1.01 | S. cerevisiae deletion strains, locus YLR342W, strain FKS1 (second series), stronger effect = lower value 0.987 | S. cerevisiae deletion strains, locus YLR342W, strain FKS1, stronger effect = lower value 0.985 | S. cerevisiae deletion strains, locus YLR357W, strain rsc2, stronger effect = lower value 0.956 | S. cerevisiae deletion strains, locus YLR370C, strain arc18, stronger effect = lower value 0.99 | S. cerevisiae deletion strains, locus YLR371W, strain rom2, stronger effect = lower value 0.995 | S. cerevisiae deletion strains, locus YLR384C, strain iki3, stronger effect = lower value 0.972 | S. cerevisiae deletion strains, locus YLR418C, strain cdc73, stronger effect = lower value 1 | S. cerevisiae deletion strains, locus YML016C, strain PPZ1, stronger effect = lower value 1.01 | S. cerevisiae deletion strains, locus YML032C, strain rad52, stronger effect = lower value 1.02 | S. cerevisiae deletion strains, locus YML120C, strain ndi1, stronger effect = lower value 0.994 | S. cerevisiae deletion strains, locus YML124C, strain tub3, stronger effect = lower value 0.992 | S. cerevisiae deletion strains, locus YMR058W, strain fet3, stronger effect = lower value 1 | S. cerevisiae deletion strains, locus YMR078C, strain ctf18, stronger effect = lower value 0.998 | S. cerevisiae deletion strains, locus YMR125W, strain sto1, stronger effect = lower value 0.999 | S. cerevisiae deletion strains, locus YMR129W, stronger effect = lower value 0.985 | S. cerevisiae deletion strains, locus YMR205C, strain PFK2, stronger effect = lower value 0.989 | S. cerevisiae deletion strains, locus YMR223W, strain ubp8, stronger effect = lower value 0.991 | S. cerevisiae deletion strains, locus YMR231W, strain pep5, stronger effect = lower value 0.996 | S. cerevisiae deletion strains, locus YMR307W, strain GAS1, stronger effect = lower value 0.946 and 0.993 | S. cerevisiae deletion strains, locus YNL067W, strain RPL9B, stronger effect = lower value 1.03 | S. cerevisiae deletion strains, locus YNL071W, strain lat1, stronger effect = lower value 1 | S. cerevisiae deletion strains, locus YNL128W, strain TEP1, stronger effect = lower value 1.01 | S. cerevisiae deletion strains, locus YNL153C, strain GIM3, stronger effect = lower value 1.01 | S. cerevisiae deletion strains, locus YNL175C, strain NOP13, stronger effect = lower value 1.03 | S. cerevisiae deletion strains, locus YNL183C, strain NPR1, stronger effect = lower value 0.966 | S. cerevisiae deletion strains, locus YNL197C, strain WHI3, stronger effect = lower value 1.01 | S. cerevisiae deletion strains, locus YNL209W, strain ssb2, stronger effect = lower value 0.998 | S. cerevisiae deletion strains, locus YNL224C, strain SQS1, stronger effect = lower value 1 | S. cerevisiae deletion strains, locus YNL233W, strain BNI4, stronger effect = lower value 1.01 | S. cerevisiae deletion strains, locus YNL248C, strain rpa49, stronger effect = lower value 0.999 | S. cerevisiae deletion strains, locus YNL250W, strain rad50, stronger effect = lower value 0.992 | S. cerevisiae deletion strains, locus YNL271C, strain bni1, stronger effect = lower value 1 | S. cerevisiae deletion strains, locus YNL298W, strain CLA4, stronger effect = lower value 1 | S. cerevisiae deletion strains, locus YNL307C, strain MCK1, stronger effect = lower value 0.982 | S. cerevisiae deletion strains, locus YNL322C, strain KRE1 (second series), stronger effect = lower value 0.988 | S. cerevisiae deletion strains, locus YNL322C, strain KRE1, stronger effect = lower value 1.01 | S. cerevisiae deletion strains, locus YNR049C, strain mso1, stronger effect = lower value 0.998 | S. cerevisiae deletion strains, locus YNR052C, strain pop2, stronger effect = lower value 1 | S. cerevisiae deletion strains, locus YOL006C, strain TOP1, stronger effect = lower value 1.01 | S. cerevisiae deletion strains, locus YOL012C, strain htz1 1.15 | S. cerevisiae deletion strains, locus YOL147C, strain pex11, stronger effect = lower value 0.991 | S. cerevisiae deletion strains, locus YOR001W, strain rrp6, stronger effect = lower value 0.992 | S. cerevisiae deletion strains, locus YOR061W, strain CKA2, stronger effect = lower value 1 | S. cerevisiae deletion strains, locus YOR069W, strain VPS5, stronger effect = lower value 1 | S. cerevisiae deletion strains, locus YOR070C, strain gyp1, stronger effect = lower value 0.995 | S. cerevisiae deletion strains, locus YOR080W, strain dia2, stronger effect = lower value 0.984 | S. cerevisiae deletion strains, locus YOR083W, strain WHI5 (second series), stronger effect = lower value 0.993 | S. cerevisiae deletion strains, locus YOR083W, strain WHI5, stronger effect = lower value 0.987 | S. cerevisiae deletion strains, locus YOR106W, strain vam3, stronger effect = lower value 0.977 | S. cerevisiae deletion strains, locus YOR136W, strain idh2, stronger effect = lower value 0.983 | S. cerevisiae deletion strains, locus YOR144C, strain elg1, stronger effect = lower value 0.995 | S. cerevisiae deletion strains, locus YOR184W, strain ser1, stronger effect = lower value 1.02 | S. cerevisiae deletion strains, locus YOR231W, strain MKK1, stronger effect = lower value 0.974 | S. cerevisiae deletion strains, locus YOR265W, strain rbl2, stronger effect = lower value 0.987 | S. cerevisiae deletion strains, locus YOR270C, strain vph1, stronger effect = lower value 0.991 | S. cerevisiae deletion strains, locus YOR290C, strain snf2, stronger effect = lower value 1 | S. cerevisiae deletion strains, locus YOR316C, strain cot1, stronger effect = lower value 1 | S. cerevisiae deletion strains, locus YPL051W, strain arl3, stronger effect = lower value 0.983 | S. cerevisiae deletion strains, locus YPL055C, strain LGE1, stronger effect = lower value 1.06 | S. cerevisiae deletion strains, locus YPL078C, strain atp4, stronger effect = lower value 0.977 | S. cerevisiae deletion strains, locus YPL106C, strain sse1, stronger effect = lower value 1.01 | S. cerevisiae deletion strains, locus YPL240C, strain hsp82, stronger effect = lower value 0.982 | S. cerevisiae deletion strains, locus YPL241C, strain CIN2, stronger effect = lower value 1 | S. cerevisiae deletion strains, locus YPL256C, strain CLN2, stronger effect = lower value 0.985 | S. cerevisiae deletion strains, locus YPR119W, strain clb2, stronger effect = lower value 0.998 | S. cerevisiae deletion strains, locus YPR141C, strain kar3, stronger effect = lower value 1 | S. cerevisiae deletion strains, locus YPR163C, strain tif3, stronger effect = lower value 0.978 | S. cerevisiae deletion strains, locus YPR167C, strain met16, stronger effect = lower value 0.996 | S. cerevisiae deletion strains, strain wtn01, stronger effect = lower value 1.01 | S. cerevisiae strains, strain wild type, stronger effect = lower value 1.01

— PubChem BioAssay AID1159580 (chemical genetic matrix, 2015)
